“And” between values parts separate entries of the source, which are not always exact repeats. Equal values may be shown once. The campaign covered roughly 5,500 compounds. About 2,000 (36%) were called active. Another 18% or so got no clear call; they are omitted. Cut-off read from the data, not from the text of the source: active = normalized growth mostly below about 0.91 (no sharp cut-off); inconclusive = no clear call, values can overlap the other calls; inactive = mostly above about 0.92. The list shows a part of the results.
Assay: chemical genetic growth profiling, strain panel (AID 1159580);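 note: tested at 20 µM; growth read once vehicle control cultures reached saturation at 30 °C; 1 = growth at the plate median or of vehicle wells; lower values mean less growth of the strain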
Settings: S. cerevisiae deletion strains, growth OD

Measured: normalized growth

CCC(CCC(C)[C@H]1CCC2C3CC=C4C[C@@H](O)CC[C@]4(C)C3CC[C@@]21C)C(C)C (stereo partly drawn)
inactive: locus YAL013W, strain DEP1, stronger effect = lower value 0.998 | locus YAL021C, strain ccr4, stronger effect = lower value 1.01 | locus YAL026C, strain drs2, stronger effect = lower value 1.01 | locus YAL030W, strain snc1, stronger effect = lower value 1.01 | locus YBL061C, strain skt5, stronger effect = lower value 1.02 | locus YBR009C, strain hhf1, stronger effect = lower value 1.02 | locus YBR021W, strain FUR4, stronger effect = lower value 1.02 | locus YBR023C, strain chs3, stronger effect = lower value 1.01 | locus YBR171W, strain sec66, stronger effect = lower value 1.04 | locus YBR229C, strain ROT2, stronger effect = lower value 0.988 | locus YBR231C, strain swc5, stronger effect = lower value 1.01 | locus YBR279W, strain paf1, stronger effect = lower value 1.01 | locus YCL011C, strain gbp2, stronger effect = lower value 1.02 | locus YCL016C, strain dcc1, stronger effect = lower value 1.02 | locus YCL029C, strain bik1, stronger effect = lower value 0.999 | locus YCL061C, strain MRC1, stronger effect = lower value 1.02 | locus YCL069W, strain vba3, stronger effect = lower value 1.02 | locus YCR088W, strain abp1, stronger effect = lower value 1.02 | locus YDL005C, strain med2, stronger effect = lower value 1.02 | locus YDL035C, strain GPR1, stronger effect = lower value 1.05 | locus YDL040C, strain nat1, stronger effect = lower value 1.02 | locus YDL074C, strain BRE1, stronger effect = lower value 1.05 | locus YDL101C, strain DUN1, stronger effect = lower value 0.973 | locus YDL134C, strain PPH21, stronger effect = lower value 0.97 | locus YDL185W, strain tfp1, stronger effect = lower value 0.976 | locus YDL192W, strain arf1, stronger effect = lower value 1.02 | locus YDR001C, strain nth1, stronger effect = lower value 1.01 | locus YDR069C, strain doa4, stronger effect = lower value 1.03 | locus YDR101C, strain arx1, stronger effect = lower value 1.03 | locus YDR137W, strain rgp1, stronger effect = lower value 1.01 | locus YDR150W, strain NUM1, stronger effect = lower value 0.997 | locus YDR159W, strain sac3, stronger effect = lower value 1.04 | locus YDR162C, strain NBP2, stronger effect = lower value 0.994 | locus YDR195W, strain ref2 1.03 | locus YDR297W, strain sur2, stronger effect = lower value 1.03 | locus YDR318W, strain mcm21, stronger effect = lower value 0.986 | locus YDR334W, strain swr1, stronger effect = lower value 1.03 | locus YDR335W, strain msn5, stronger effect = lower value 1.01 | locus YDR388W, stronger effect = lower value 0.975 | locus YDR392W, strain spt3, stronger effect = lower value 1.02 | locus YDR502C, strain sam2, stronger effect = lower value 0.973 | locus YEL003W, strain gim4, stronger effect = lower value 1.01 | locus YEL037C, strain rad23, stronger effect = lower value 1.02 | locus YEL061C, strain CIN8 (second series), stronger effect = lower value 1.02 | locus YER015W, strain faa2, stronger effect = lower value 1.01 | locus YER016W, strain bim1, stronger effect = lower value 1.02 | locus YER110C, stronger effect = lower value 0.979 | locus YER111C, strain swi4, stronger effect = lower value 1.02 | locus YER155C, strain BEM2 (second series), stronger effect = lower value 1.04 | locus YER155C, strain BEM2, stronger effect = lower value 0.982 | locus YER167W, strain BCK2, stronger effect = lower value 1.01 | locus YFR010W, strain ubp6, stronger effect = lower value 1.02 | locus YGL078C, strain dbp3, stronger effect = lower value 0.983 | locus YGL086W, strain mad1, stronger effect = lower value 0.989 | locus YGL167C, strain pmr1, stronger effect = lower value 1.03 | locus YGL173C, strain kem1, stronger effect = lower value 1.02 | locus YGL227W, strain vid30, stronger effect = lower value 1.02 | locus YGL240W, strain doc1, stronger effect = lower value 1.03 | locus YGL248W, strain PDE1, stronger effect = lower value 0.978 | locus YGL253W, strain hxk2, stronger effect = lower value 1.02 | locus YGR135W, strain pre9, stronger effect = lower value 0.958 | locus YGR252W, strain gcn5, stronger effect = lower value 0.929 | locus YHR013C, strain ard1, stronger effect = lower value 1.04 | locus YHR027C, strain rpn1, stronger effect = lower value 1.01 | locus YHR030C, strain SLT2, stronger effect = lower value 0.996 | locus YHR079C, strain IRE1 (second series), stronger effect = lower value 0.987 | locus YHR079C, strain IRE1, stronger effect = lower value 0.984 | locus YHR094C, strain hxt1, stronger effect = lower value 0.984 | locus YHR129C, strain ARP1, stronger effect = lower value 0.994 | locus YHR142W, strain chs7, stronger effect = lower value 1.02 | locus YHR200W, strain rpn10, stronger effect = lower value 0.961 | locus YIL066C, strain RNR3, stronger effect = lower value 1.01 | locus YIL073C, strain SPO22, stronger effect = lower value 1.02 | locus YIL125W, strain kgd1, stronger effect = lower value 0.993 | locus YIR030C, strain dcg1, stronger effect = lower value 0.986 | locus YJL092W, strain hpr5, stronger effect = lower value 1.02 | locus YJL095W, strain BCK1 (second series), stronger effect = lower value 1.01 | locus YJL095W, strain BCK1, stronger effect = lower value 0.972 and 0.979 | locus YJL115W, strain asf1, stronger effect = lower value 1 | locus YJL129C, strain trk1, stronger effect = lower value 1.03 | locus YJL134W, strain LCB3, stronger effect = lower value 0.991 | locus YJL154C, strain vps35, stronger effect = lower value 1.02 | locus YJL164C, strain tpk1, stronger effect = lower value 1.01 | locus YJL166W, strain qcr8, stronger effect = lower value 1.02 | locus YJL168C, strain set2, stronger effect = lower value 0.988 | locus YJL187C, strain SWE1 (second series), stronger effect = lower value 0.977 | locus YJL187C, strain SWE1, stronger effect = lower value 1.01 | locus YJR043C, strain POL32, stronger effect = lower value 1.06 | locus YJR066W, strain TOR1, stronger effect = lower value 0.915 | locus YKL009W, strain mrt4, stronger effect = lower value 1.01 | locus YKL068W, stronger effect = lower value 0.981 | locus YKL085W, strain MDH1 (second series), stronger effect = lower value 0.998 | locus YKL085W, strain MDH1, stronger effect = lower value 0.998 | locus YKL160W, strain elf1, stronger effect = lower value 1.01 | locus YKR001C, strain vps1, stronger effect = lower value 1 | locus YKR026C, strain gcn3, stronger effect = lower value 1.02 | locus YKR091W, strain srl3, stronger effect = lower value 1.01 | locus YLL001W, strain dnm1, stronger effect = lower value 1.01 | locus YLL026W, stronger effect = lower value 1.02 | locus YLL041C, strain sdh2, stronger effect = lower value 1.01 | locus YLR027C, strain aat2, stronger effect = lower value 1.02 | locus YLR039C, strain RIC1, stronger effect = lower value 1.04 | locus YLR058C, strain SHM2, stronger effect = lower value 0.998 | locus YLR102C, strain apc9, stronger effect = lower value 0.976 | locus YLR113W, strain HOG1, stronger effect = lower value 0.97 | locus YLR221C, strain rsa3, stronger effect = lower value 1.01 | locus YLR258W, strain gsy2, stronger effect = lower value 1 | locus YLR262C, strain YPT6 (second series), stronger effect = lower value 1.03 | locus YLR262C, strain YPT6, stronger effect = lower value 1.05 | locus YLR268W, strain sec22, stronger effect = lower value 1.01 | locus YLR320W, strain mms22, stronger effect = lower value 1.03 | locus YLR342W, strain FKS1 (second series), stronger effect = lower value 1.08 | locus YLR342W, strain FKS1, stronger effect = lower value 1.03 | locus YLR357W, strain rsc2, stronger effect = lower value 1 | locus YLR370C, strain arc18, stronger effect = lower value 1.01 | locus YLR371W, strain rom2, stronger effect = lower value 1 | locus YLR384C, strain iki3, stronger effect = lower value 1.02 | locus YLR418C, strain cdc73, stronger effect = lower value 0.964 | locus YML016C, strain PPZ1, stronger effect = lower value 1 | locus YML032C, strain rad52, stronger effect = lower value 1.01 | locus YML120C, strain ndi1, stronger effect = lower value 1.01 | locus YML124C, strain tub3, stronger effect = lower value 0.986 | locus YMR058W, strain fet3, stronger effect = lower value 1.02 | locus YMR078C, strain ctf18, stronger effect = lower value 0.971 | locus YMR125W, strain sto1, stronger effect = lower value 1.01 | locus YMR129W, stronger effect = lower value 1.01 | locus YMR205C, strain PFK2, stronger effect = lower value 1.03 | locus YMR223W, strain ubp8, stronger effect = lower value 0.987 | locus YMR231W, strain pep5, stronger effect = lower value 0.997 | locus YMR307W, strain GAS1, stronger effect = lower value 0.996 | locus YNL067W, strain RPL9B, stronger effect = lower value 0.988 | locus YNL071W, strain lat1, stronger effect = lower value 1.01 | locus YNL128W, strain TEP1, stronger effect = lower value 1.01 | locus YNL153C, strain GIM3, stronger effect = lower value 0.986 | locus YNL183C, strain NPR1, stronger effect = lower value 0.905 | locus YNL209W, strain ssb2, stronger effect = lower value 1.01 | locus YNL233W, strain BNI4, stronger effect = lower value 0.968 | locus YNL248C, strain rpa49, stronger effect = lower value 1.01 | locus YNL250W, strain rad50, stronger effect = lower value 0.961 | locus YNL271C, strain bni1, stronger effect = lower value 0.974 | locus YNL298W, strain CLA4, stronger effect = lower value 0.993 | locus YNL307C, strain MCK1, stronger effect = lower value 0.978 | locus YNL322C, strain KRE1 (second series), stronger effect = lower value 1.01 | locus YNR049C, strain mso1, stronger effect = lower value 1.01 | locus YNR052C, strain pop2, stronger effect = lower value 0.973 | locus YOL006C, strain TOP1, stronger effect = lower value 1.1 | locus YOL012C, strain htz1 0.713 | locus YOL147C, strain pex11, stronger effect = lower value 0.989 | locus YOR001W, strain rrp6, stronger effect = lower value 1.03 | locus YOR061W, strain CKA2, stronger effect = lower value 1.02 | locus YOR069W, strain VPS5, stronger effect = lower value 0.99 | locus YOR070C, strain gyp1, stronger effect = lower value 1.05 | locus YOR080W, strain dia2, stronger effect = lower value 1.02 | locus YOR083W, strain WHI5, stronger effect = lower value 1.02 | locus YOR106W, strain vam3, stronger effect = lower value 1.02 | locus YOR136W, strain idh2, stronger effect = lower value 0.971 | locus YOR144C, strain elg1, stronger effect = lower value 0.988 | locus YOR184W, strain ser1, stronger effect = lower value 1.05 | locus YOR231W, strain MKK1, stronger effect = lower value 0.991 | locus YOR265W, strain rbl2, stronger effect = lower value 1.02 | locus YOR270C, strain vph1, stronger effect = lower value 1.03 | locus YOR290C, strain snf2, stronger effect = lower value 1.02 | locus YOR316C, strain cot1, stronger effect = lower value 0.978 | locus YPL051W, strain arl3, stronger effect = lower value 1.04 | locus YPL078C, strain atp4, stronger effect = lower value 1.01 | locus YPL106C, strain sse1, stronger effect = lower value 1.01 | locus YPL240C, strain hsp82, stronger effect = lower value 1.01 | locus YPL256C, strain CLN2, stronger effect = lower value 0.989 | locus YPR119W, strain clb2, stronger effect = lower value 0.97 | locus YPR141C, strain kar3, stronger effect = lower value 0.972 | locus YPR163C, strain tif3, stronger effect = lower value 0.979 | locus YPR167C, strain met16, stronger effect = lower value 0.97 | strain wtn01, stronger effect = lower value 1.01

— PubChem BioAssay AID1159580 (chemical genetic matrix, 2015)
